Laboratory results taken from PubChem BioAssay.
Calls of active or inactive are those of the source.

Tests used:
Albumin (Bos taurus) = Albumin (Bos taurus) (UniProt P02769); experiment: bovine serum albumin binders on microarray, profiling panel, artefact control for SMM control protein annotation, biochemical, small-molecule microarray, Alexa647 label, 635/667 nm fluorescence (AID 1118); settings: BSA-A647 binding, fluorescence 635 nm, higher = more signal;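 further: score merges 667 nm emission intensity and signal-to-noise per printed compound spot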
Chain of Albumin (Bos taurus) (P02769 whole entry, looked up): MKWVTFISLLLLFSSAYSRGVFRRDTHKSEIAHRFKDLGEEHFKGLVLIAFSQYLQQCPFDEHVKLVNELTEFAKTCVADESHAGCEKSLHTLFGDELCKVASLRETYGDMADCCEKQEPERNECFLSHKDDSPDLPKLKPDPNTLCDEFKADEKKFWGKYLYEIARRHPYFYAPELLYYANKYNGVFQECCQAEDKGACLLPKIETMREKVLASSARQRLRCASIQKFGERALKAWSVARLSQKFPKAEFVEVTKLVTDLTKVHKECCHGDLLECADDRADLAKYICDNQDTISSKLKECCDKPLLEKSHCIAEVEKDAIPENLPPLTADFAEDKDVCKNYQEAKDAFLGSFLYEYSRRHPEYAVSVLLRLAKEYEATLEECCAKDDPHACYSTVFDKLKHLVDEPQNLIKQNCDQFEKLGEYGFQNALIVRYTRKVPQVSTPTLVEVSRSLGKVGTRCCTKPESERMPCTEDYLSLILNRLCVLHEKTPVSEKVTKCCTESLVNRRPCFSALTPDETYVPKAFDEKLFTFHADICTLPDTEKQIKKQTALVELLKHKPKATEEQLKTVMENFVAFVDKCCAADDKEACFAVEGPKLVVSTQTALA

[1] = small-molecule microarray binders of probe aXIP, primary screen, biochemical, NeuroSMM set, 635/667 nm fluorescence (AID 1119); settings: higher = more signal, called active from +8 up or from −8 down;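 further: probe is the protein aXip251-270 applied at 1 µg/mL to compound-printed slides; binding of probe to printed compounds measured as 667 nm fluorescence plus signal to noise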
[2] = small-molecule binders of probe aNOTCH3, primary screen, biochemical, small-molecule microarray, 635/667 nm fluorescence (AID 1120); settings: higher = more signal;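 further: probe is a biotin-tagged antibody raised against NOTCH3 rather than NOTCH3 protein; score merges spot fluorescence near 667 nm with spot signal to noise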
[3] = small-molecule binders of probe aNOTCH2, primary screen, biochemical, small-molecule microarray, 635/667 nm fluorescence (AID 1121); settings: higher = more signal;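 further: score merges feature fluorescence read at 667 nm with its signal to noise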
[4] = molecular target: Carbonic anhydrase 2 (Homo sapiens) (UniProt P00918); experiment: CAII small-molecule binders, profiling panel, biochemical, small-molecule microarray, Alexa647-labelled CAII (AID 1122); settings: CAII-A647 binding fluorescence, higher = more signal
[5] = COS7 lysate on small-molecule microarray, probe aHis, 635 nm (AID 1123); settings: COS7 cell lysate, fluorescence, higher = more signal;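 further: z-score combines 667nm fluorescence intensity with signal-to-noise per printed compound spot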
[6] = compound binding in COS7 lysate, probe aLAP1, primary screen, cell lysate, small-molecule microarray (AID 1124); settings: probe aLAP1, fluorescence, higher = more signal;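 further: lysate comes from COS7 cells expressing LAP1 and is applied at 0.3 µg/mL; score merges spot fluorescence near 667 nm with signal-to-noise over triplicate slides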
Sam68 (KHDRBS1) = experiment: Sam68 small-molecule binders, primary screen, biochemical, small-molecule microarray, 635 nm fluorescence (AID 1125); settings: small-molecule microarray binding, higher = more signal;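 further: score merges 667 nm channel intensity with signal to noise over triplicate slides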
[7] = tested on: Chordin-like protein 2 (CHRDL2); experiment: CHRDL2 small-molecule binders, primary screen, biochemical, small-molecule microarray, 635 nm fluorescence (AID 1126); settings: small-molecule microarray binding, fluorescence 635 nm; higher = more signal;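 further: printed compound slides probed with Chrdl2 protein at 4 µg/mL for 1 h at 4 C; score merges 667 nm emission intensity with signal to noise over three replicate slides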
[8] = molecular target: Concanavalin-A (Canavalia ensiformis) (UniProt P02866); experiment: ConA small-molecule binders, primary screen, artefact control for SMM control protein annotation, biochemical, small-molecule microarray, Alexa647 label, 635 nm (AID 1127); settings: ConA-A647 binding fluorescence, higher = more signal;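 further: z combines 667 nm emission intensity with signal-to-noise across three replicate slides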
Chain of Concanavalin-A (Canavalia ensiformis) (P02866 whole entry, looked up): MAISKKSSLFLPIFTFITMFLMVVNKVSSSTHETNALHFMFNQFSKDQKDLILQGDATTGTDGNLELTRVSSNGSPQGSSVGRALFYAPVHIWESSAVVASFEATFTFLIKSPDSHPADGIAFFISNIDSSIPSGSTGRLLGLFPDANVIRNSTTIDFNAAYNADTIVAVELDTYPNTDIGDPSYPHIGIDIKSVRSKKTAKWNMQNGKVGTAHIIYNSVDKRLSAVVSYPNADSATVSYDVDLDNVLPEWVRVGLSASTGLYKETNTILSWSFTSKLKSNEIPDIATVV

[9] = anti-His antibody binders, primary screen, artefact control for SMM control protein annotation, biochemical, small-molecule microarray, 635 nm fluorescence (AID 1128); settings: anti-His Alexa647 antibody binding, higher = more signal;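 further: score merges feature fluorescence with signal-to-noise for each printed compound spot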
[10] = tested on: Human papillomavirus type 1a E7 protein (residues 1-88); experiment: HPV1a E7 small-molecule binders, primary screen, biochemical, small-molecule microarray, residues 1-88, 635 nm (AID 1129); settings: small-molecule microarray binding, fluorescence 635 nm; higher = more signal
[11] = molecular target: Focal adhesion kinase 1 (Homo sapiens) (UniProt Q05397); experiment: small-molecule microarray binders of FAK, primary screen, biochemical, 635/667 nm fluorescence, BSA, DTT (AID 1130); settings: PTK2 binding, 635 nm fluorescence, higher = more signal;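 further: composite of spot emission at 667 nm and signal to noise over triplicate slides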
Chain of Focal adhesion kinase 1 (Homo sapiens) (Q05397 whole entry, looked up): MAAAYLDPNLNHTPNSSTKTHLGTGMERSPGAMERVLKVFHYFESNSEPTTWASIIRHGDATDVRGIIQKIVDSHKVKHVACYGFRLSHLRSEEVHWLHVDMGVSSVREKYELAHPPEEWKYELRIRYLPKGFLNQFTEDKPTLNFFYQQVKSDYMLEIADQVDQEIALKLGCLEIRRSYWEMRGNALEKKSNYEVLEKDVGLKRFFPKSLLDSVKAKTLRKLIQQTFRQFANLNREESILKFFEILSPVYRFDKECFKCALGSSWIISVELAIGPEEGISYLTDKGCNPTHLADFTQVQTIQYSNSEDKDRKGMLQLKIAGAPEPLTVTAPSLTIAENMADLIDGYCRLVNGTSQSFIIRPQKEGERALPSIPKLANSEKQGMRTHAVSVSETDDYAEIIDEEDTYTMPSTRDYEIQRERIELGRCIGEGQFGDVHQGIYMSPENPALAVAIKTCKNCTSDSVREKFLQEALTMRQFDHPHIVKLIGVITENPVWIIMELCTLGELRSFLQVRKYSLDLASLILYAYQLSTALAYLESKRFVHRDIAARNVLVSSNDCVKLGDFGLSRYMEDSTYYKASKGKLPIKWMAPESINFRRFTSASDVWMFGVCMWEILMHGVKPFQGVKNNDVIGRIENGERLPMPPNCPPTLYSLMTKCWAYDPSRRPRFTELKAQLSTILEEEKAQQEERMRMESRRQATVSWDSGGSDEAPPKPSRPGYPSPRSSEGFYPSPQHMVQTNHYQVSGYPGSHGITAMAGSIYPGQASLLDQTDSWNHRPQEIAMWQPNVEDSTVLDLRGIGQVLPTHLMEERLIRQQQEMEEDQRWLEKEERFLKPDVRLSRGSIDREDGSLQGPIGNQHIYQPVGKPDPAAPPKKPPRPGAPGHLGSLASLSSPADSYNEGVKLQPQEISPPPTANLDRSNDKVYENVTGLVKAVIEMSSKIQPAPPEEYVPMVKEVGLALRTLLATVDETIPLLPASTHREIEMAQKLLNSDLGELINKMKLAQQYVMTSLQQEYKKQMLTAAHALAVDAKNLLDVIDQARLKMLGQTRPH

[12] = tested on: Fibrinogen (Alexa647-labelled); experiment: fibrinogen binders on compound microarrays, profiling panel, artefact control for SMM control-protein annotation, biochemical, small-molecule microarray, 635/667 nm fluorescence (AID 1131); settings: fibrinogen-A647 binding fluorescence, higher = more signal;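 further: z-score merges 667 nm fluorescence with per-spot signal-to-noise over triplicate slides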
[13] = molecular target: Follistatin (Homo sapiens) (UniProt P19883); experiment: follistatin binders on small-molecule microarrays, primary screen, biochemical, small-molecule microarray, 635/667 nm fluorescence (AID 1132); settings: FST binding, 635 nm fluorescence, higher = more signal
Chain of Follistatin (Homo sapiens) (P19883 whole entry, looked up): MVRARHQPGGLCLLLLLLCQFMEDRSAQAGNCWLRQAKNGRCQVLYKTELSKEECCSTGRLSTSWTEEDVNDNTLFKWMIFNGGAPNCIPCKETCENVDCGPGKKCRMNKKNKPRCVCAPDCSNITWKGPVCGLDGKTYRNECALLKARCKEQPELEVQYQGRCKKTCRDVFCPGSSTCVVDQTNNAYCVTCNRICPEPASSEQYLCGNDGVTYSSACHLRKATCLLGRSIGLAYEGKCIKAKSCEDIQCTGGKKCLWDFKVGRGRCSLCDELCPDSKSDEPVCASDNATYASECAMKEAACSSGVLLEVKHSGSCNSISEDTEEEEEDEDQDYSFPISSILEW

[14] = molecular target: Fibroblast growth factor 2 (Homo sapiens) (UniProt P09038); experiment: FGF2 binders on small-molecule microarrays, primary screen, biochemical, small-molecule microarray, 635/667 nm fluorescence (AID 1133); settings: small-molecule microarray binding, FGF2, fluorescence 635/667; higher = more signal
Chain of Fibroblast growth factor 2 (Homo sapiens) (P09038 whole entry, looked up): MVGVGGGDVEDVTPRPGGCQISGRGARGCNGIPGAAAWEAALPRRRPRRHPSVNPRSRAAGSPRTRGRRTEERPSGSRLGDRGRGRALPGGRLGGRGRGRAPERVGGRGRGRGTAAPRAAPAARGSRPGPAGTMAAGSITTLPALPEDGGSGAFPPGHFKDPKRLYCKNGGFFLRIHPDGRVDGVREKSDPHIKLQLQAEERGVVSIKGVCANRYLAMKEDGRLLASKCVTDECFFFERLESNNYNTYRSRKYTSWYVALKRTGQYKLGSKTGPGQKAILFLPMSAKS

[15] = mitochondrial membrane potential change in A549 cells, profiling panel, cell-based, JC-1 fluorescence, basal, 24 h, 100 nL (AID 1138); settings: higher = more signal;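 further: A549 lung adenocarcinoma cells under basal conditions with no added stimulus; test concentration not given here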
Lefty1 = Lefty1 binders on small-molecule microarrays, primary screen, biochemical, small-molecule microarray, 635/667 nm fluorescence (AID 1139); settings: small-molecule microarray binding, fluorescence 635/667; higher = more signal
[16] = tested on: wheat germ agglutinin (Triticum aestivum), Alexa647-labelled; experiment: wheat germ agglutinin binders on compound microarrays, profiling panel, artefact control for SMM control-protein annotation, biochemical, small-molecule microarray, 635/667 nm fluorescence (AID 1140); settings: WGA-A647 binding, 635 nm fluorescence, higher = more signal;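 further: score merges 667 nm feature emission with signal to noise over triplicate slides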
[17] = molecular target: Luciferin 4-monooxygenase (Photinus pyralis) (UniProt P08659); experiment: firefly luciferase enzyme inhibitors, primary screen, biochemical, luminescence, purified enzyme, 2006 set (AID 1141); settings: SteadyGlo luminescence, 30 min, higher = more signal, called active from +8 up or from −8 down;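 further: cell-free assay with purified firefly luciferase at 100 ng per well in PBS; test concentration not given here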
Chain of Luciferin 4-monooxygenase (Photinus pyralis) (P08659 whole entry, looked up): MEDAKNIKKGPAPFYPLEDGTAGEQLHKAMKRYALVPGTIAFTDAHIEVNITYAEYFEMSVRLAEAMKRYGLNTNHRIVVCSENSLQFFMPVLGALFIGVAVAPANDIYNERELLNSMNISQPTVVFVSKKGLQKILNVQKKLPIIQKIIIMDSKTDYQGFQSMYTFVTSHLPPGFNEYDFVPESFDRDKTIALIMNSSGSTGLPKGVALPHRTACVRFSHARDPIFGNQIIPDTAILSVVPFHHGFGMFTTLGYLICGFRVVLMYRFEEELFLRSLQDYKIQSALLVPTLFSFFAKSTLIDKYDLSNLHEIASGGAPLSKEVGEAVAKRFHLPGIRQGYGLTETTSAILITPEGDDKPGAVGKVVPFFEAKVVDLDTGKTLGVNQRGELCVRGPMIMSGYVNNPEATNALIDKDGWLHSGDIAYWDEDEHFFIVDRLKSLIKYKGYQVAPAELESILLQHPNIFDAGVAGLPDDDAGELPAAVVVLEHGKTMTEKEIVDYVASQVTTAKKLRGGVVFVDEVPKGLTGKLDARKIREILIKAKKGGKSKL

SMILES	composite z-score (Albumin (Bos taurus))	composite Z-score [1]	composite z-score [2]	composite z-score [3]	composite z-score [4]	composite z-score [5]	composite z-score [6]	composite z-score (Sam68 (KHDRBS1))	composite z-score [7]	composite z-score [8]	composite z-score [9]	composite z-score [10]	composite z-score [11]	composite z-score [12]	composite z-score [13]	composite z-score [14]	z-score [15]	composite z-score (Lefty1)	composite z-score [16]	z-score [17]
COc1ccc([C@H]2OC[C@@H]3C[C@@H](Cc4ccccc4)C(=O)N32)cc1	-0.127	0.584 (inactive)	0.111	-0.164	0.796	0.39	-0.123	0.338	0.377	0.143	1.3	0.527	-0.181	-0.0072	0.62	0.91	1.25	1.08	0.208	0.0077 (inactive)
COC(=O)[C@@]1(Cc2ccc(OC)cc2)[C@H]2c3cc(C(=O)N(C)C)n(Cc4ccccn4)c3C[C@H]2CN1C(=O)c1ccccc1	0.972	0.655 (inactive)	0.0674	0.293	0.89	3.14	1.03	-0.0453	-0.855	-0.0204	1.57	0.451	1.44	0.547	-0.363	-0.567	0.332	-0.805	1.35	1.6 (inactive)
C=CCOC(=O)[C@H]1[C@@H]2C(=O)O[C@@H](c3ccccc3)[C@@H](c3ccccc3)N2[C@@H](c2ccc(OCCOC(=O)[C@@H]3C[C@@H]4C(=O)N[C@@H](CC(C)C)C(=O)N4[C@@H]3c3ccc(O)cc3)cc2)[C@]12C(=O)Nc1ccccc12	0.481	0.183 (inactive)	0.058	-0.0631	0.592	2.62	0.545	1.29	1.25	1.15	2.05	1.21	0.289	0.78	1.39	1.83	-1.56	1.54	0.232	-0.0838 (inactive)
C[N+](C)(C)CCCCCCNC(=O)[C@@H]1C[C@@H]2C(=O)N[C@@H](Cc3ccccc3)C(=O)N2[C@@H]1c1cccc(OCCO)c1	0.358	0.6 (inactive)	0.0628	-0.132	0.668	1.59	0.591	1.05	1.27	0.622	2.18	0.432	0.214	0.608	1.34	1.45	0.435	1	0.659	-0.205 (inactive)
COc1ccc(CCNC(=O)[C@@]2(Sc3ccc(C)cc3)CC(=O)N(C(C)C)[C@@H]2c2ccc(CO)cc2I)cc1	-0.235	-0.174 (inactive)	-0.0647	0.0118	0.304	1.04	0.648	0.0063	-0.578	-0.613	0.622	0.178	0.0367	0.144	-0.147	-0.172	0.968	-0.979	-0.258	-0.436 (inactive)
COC(=O)[C@@]1(Cc2ccccc2)[C@H]2c3cc(C(=O)N(C)C)n(Cc4ccsc4Br)c3C[C@H]2CN1C(=O)c1ccccc1	0.928	-0.502 (inactive)	0.501	-0.0597	0.586	2.66	-0.0415	1.21	-1.03	0.883	1.18	1.24	0.483	0.834	0.797	-0.535	1.04	-0.143	0.948	0.78 (inactive)
COc1cc(COC(C)=O)ccc1OC(C)=O	-0.0355	-0.254 (inactive)	0.397	-0.0304	-0.171	0.279	-0.184	0.624	0.558	0.733	-0.0364	0.262	0.661	0.0038	0.512	0.102	1.47	0.45	-0.155	-1.52 (inactive)
COCCOC(=O)N1C(=O)[C@@]2(c3cc(C#CCC(C(=O)OC)C(=O)OC)ccc31)[C@H](C(=O)N1CCN(c3ncccn3)CC1)[C@H]1C(=O)O[C@H](c3ccccc3)[C@H](c3ccccc3)N1[C@@H]2c1ccccc1OCCO	-0.503	-0.444 (inactive)	0.176	-0.147	0.347	0.928	0.698	1.29	1.09	1.13	1.02	1.2	0.467	0.997	1.38	1.29	-0.835	1.54	0.755	-0.291 (inactive)
CCCC[C@@H]1C[C@H]1[C@@H](NC(=O)C(C)(C)C)c1ccc(C(F)(F)F)cc1	0.315	-0.414 (inactive)	-0.222	-0.0986	0.289	0.834	0.0265	-0.305	-2.05	-0.0101	1.73	0.779	0.702	-0.27	-1.57	-1.4	-1.08	-0.722	-0.372	-3.32 (inactive)
CC1CC/C=C\[C@H]2OC34C=CCN(C(C)(C)C)C(=O)[C@H]3N(CCO)C(=O)[C@@H]4C2C(=O)O1 (stereo not given in full)	0.922	0.108 (inactive)	-0.341	-0.148	0.917	1.08	1.41	-0.719	-1.31	-2.33	-0.931	-0.585	-0.0131	-0.671	-0.352	-0.845	-0.315	-0.991	0.119	0.864 (inactive)
